# PTHR1 ag: activates the human parathyroid hormone receptor PTHR1 | HEK293 GP2 PTHR1 cells, GloSensor cAMP luminescence, 1 h | Potency, µM (series often up to 115 µM), for inactives: top-dose activation, usual class: activators | 410,000 compounds, 0.075% hits; further: nearly all actives have a fitted effect of over 55% in size
#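 HEK-293-derived GP2 cells expressing PTHR1 and a GloSensor cAMP reporter, 3,000/well, plated overnight, given luciferin plus IBMX (each 0.5 mM as added) for 1 h at 37 °C, then compound for 1 h at 37 °C. Luminescence was read after 15 min at room temperature.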
# GLP1R inv ag: acts as inverse agonist at human GLP-1 receptor. 410,000 compounds, 1.6% hits. P43220. Potency, µM (top dose mostly 38.3 µM), for inactives: at the highest dose activity change, negative = inhibition, actives largely listed as inhibitors. HEK293 GLP-1R CRE-luciferase, luminescence, 24 h; GLP-1R form is constitutively active; further: on the % scale 0 is the no-effect control and ±100 the full control effect; nearly all actives have a fitted effect of over 55% in size
# Target sequence (P43220 whole entry, looked up): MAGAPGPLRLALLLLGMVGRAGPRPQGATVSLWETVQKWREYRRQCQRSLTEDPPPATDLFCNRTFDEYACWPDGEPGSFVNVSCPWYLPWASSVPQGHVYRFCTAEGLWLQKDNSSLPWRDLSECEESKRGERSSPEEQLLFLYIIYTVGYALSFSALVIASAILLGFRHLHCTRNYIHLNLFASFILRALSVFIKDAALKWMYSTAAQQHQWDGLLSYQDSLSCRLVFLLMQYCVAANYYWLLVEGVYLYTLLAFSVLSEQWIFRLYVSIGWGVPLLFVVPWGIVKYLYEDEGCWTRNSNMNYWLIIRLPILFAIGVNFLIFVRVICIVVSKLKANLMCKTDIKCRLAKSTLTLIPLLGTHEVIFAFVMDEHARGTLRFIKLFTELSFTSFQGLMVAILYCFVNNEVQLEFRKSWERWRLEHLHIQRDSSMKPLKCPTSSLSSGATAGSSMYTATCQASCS
#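 Cells are plated, allowed 12 hours at 37 deg C, then treated with compounds for 24 hr before luciferase detection reagent is added and luminescence is read after 12 min at room temperature. The HEK293 line carries constitutively active GLP-1R with a cAMP-responsive reporter.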
# GLP-1R agonist: activates the human GLP-1 receptor; P43220; HEK293 GLP-1R CRE-luciferase, luminescence, 4-6 h; cells express a hypersensitive GLP-1R form; Potency, µM (series often up to 45.6 µM), without a hit: at the top dose activation, hits mostly activators; 380,000 compounds, 0.007% hits; AID 624172; further: % of control where 0% means no effect
# HEK293 tox: cytotoxicity counter-screen for GLP-1 receptor inverse agonists; HEK293 cAMP-luciferase reporter cells, luminescence, 24 h; Potency, µM (doses to about 38.3 µM), without a hit: top-dose activity change, negative = inhibition, most hits filed as inhibitors; 410,000 compounds, 0.13% hits;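 further: loss of luciferase light is scored as toxicity; on the % scale 0 is the no-effect control and ±100 the full control effect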
#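 Seeding density was 200 cells/uL; after overnight-length (12 h) culture, 23 nL compounds went on for 24 h at 37 °C. Readout used a luciferase detection reagent, luminescence taken after 12 min at room temperature.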
# Starred values were filed as active, the others as inactive; i = inactive; ? = inconclusive; / = not tested or not shown; [ ] = another dose, or the depositor's remark. In the library only some 1.7% were active in any assay of this set; here they are far more common. The call rests on the fitted dose curve; in most records, active means well fitted curve in the direction sought with a large enough effect; inconclusive means small, poorly fitted or top-dose-only effect, or another doubt; inactive means no such curve, though single readings can be large; an effect the other way counts as inactive or inconclusive. Potency means the concentration at half of the fitted maximal effect.
SMILES,PTHR1 ag,GLP1R inv ag,GLP-1R agonist,HEK293 tox
CCOC(=O)C1(Cc2cccc(OC)c2)CCN(Cc2ccc(C)s2)CC1,-89.2%,10µM*,3.2%,?
O=C(Cc1cccs1)N1CCN(S(=O)(=O)c2cccc([N+](=O)[O-])c2)CC1,-7.2%,14.0%,4.5%,3.2%
CCOc1ccc(NC(=O)c2nc(S(=O)(=O)Cc3ccccc3F)ncc2Cl)cc1,-1.5%,11.2µM*,/,?
CNC(=O)c1[nH]nc2c1CCc1cc(OC)ccc1-2,i,137.2%,17.0%,11.4%
N#Cc1cn(Cc2ccccc2)c2ccccc12,-12.8%,11.2µM*,6.0%,11.1%
COc1ccc(C2/C=C\CN(C(=O)C3CCCC3)[C@H](Cc3ccccc3)C(=O)N2Cc2ccc(F)cc2)cc1 (some centres not stated),-22.7%,4.47µM*,-3.4%,6.2%
O=c1[nH]c(CSc2nnc(Cc3ccccc3)o2)nc2ccccc12,i,7.6%,-1.0%,-1.5%
CCn1c(C)c(C)c2cc(C(=O)N3CCc4ccccc4C3)ccc21,-27.1%,8.91µM*,17.8%,12.4%
COC(=O)c1ccc(NC(=O)C2CC3CCC2C3)cc1 (configuration not stated),-2.7%,-24.7%,21.6%,4.1%
O=C(/C=C/c1ccc(OCCCF)cc1)N1CCN(Cc2ccccc2)CC1,-12.4%,10µM*,25.8%,-7.3%
O=C(O)c1ccc(/C=N/Nc2ccc(F)cc2F)cc1,-36.8%,?,-17.0%,6.5%
Cc1ccc(NC(=O)C2(NC(=O)c3cccc(N4C(=O)CSC4c4ccccc4)c3)CCCCC2)cc1 (configuration not stated),-1.4%[57.5 µM],6.31µM*,-10.4%,3.2%
CCOC(=O)c1ccc(Cl)c(NC(=O)c2ccc(-c3ccccc3)cc2)c1,-34.2%[57.5 µM],8.3%,-2.5%,1.9%
COc1cc(C(C(=O)NC2CCCC2)N(Cc2ccco2)C(=O)c2snc(C(N)=O)c2N)cc(OC)c1OC (configuration not stated),-10.2%,-7.3%,2.2%,0.6%
Cc1ccc(S(=O)(=O)CC(=O)N2CCN(c3cccc(C(F)(F)F)c3)CC2)cc1,-38.1%,0.7%,-2.6%,0.2%
COc1ccc(CN2C[C@H]3CCCN3c3cc(Br)ccc3S2(=O)=O)cc1,-16.6%,0.891µM*,14.7%,-24.7%
CNC(=S)N/N=C/c1c2ccccc2c(Cl)c2ccccc12,i,7.94µM*,0.0%,3.55µM*
COc1cccc(-c2nc3c(c(SCc4ccccc4)n2)Cc2c(CO)cnc(C)c2O3)c1,2.9%,-5.0%,/,0.8%
CCOc1ccc(Nc2nc(Cc3nnc(SCC(=O)c4ccc(C)c(C)c4)o3)cs2)cc1,-90.0%,11.2µM*,4.4%,?
CCCN(CC(=O)Nc1ccccc1C)CC(=O)Nc1ccc(Br)cc1F,i,10µM*,12.3%,-22.7%
CCOC(=O)[C@]12CCCC=C1N(CCc1ccc(OC)c(OC)c1)C(=O)[C@H](CC(=O)NCc1ccccc1)C2,-16.8%,-15.9%,/,-0.5%
Cc1cc(C)n(CCC(=O)Nc2ccc(Cl)cc2)n1,-21.5%,4.7%,/,-1.6%
CC(C)CN(C[C@@H](OP(=O)(O)O)[C@H](Cc1ccccc1)NC(=O)O[C@@H]1CCOC1)S(=O)(=O)c1ccc(N)cc1,/,/,15.3%,/
CC1(C)Cc2cccc(OCC(=O)N3CCN(c4cccc(C(F)(F)F)c4)CC3)c2O1,-38.7%,10µM*,0.3%,-6.4%
Cc1ccc2c(CN(C)Cc3ccc(Cl)cc3Cl)cc(=O)oc2c1,-63.0%,11.2µM*,0.6%,-1.9%
SMILES,PTHR1 ag,GLP1R inv ag,GLP-1R agonist,HEK293 tox
COc1ccc2c(c1)c(CCNNC(=O)C(C)(C)C)c(C)n2C(=O)c1ccc(Cl)cc1,-43.3%,10µM*,5.4%,?
CC(NCc1ccc(-c2ccccc2)cc1)C(O)c1ccccc1 (configuration not stated),-6.6%,7.94µM*,-5.0%,?
CN(C)CCN1C(=O)C2C(C(=O)Nc3cc(Cl)cc(Cl)c3)C3C=CC2(O3)C1C(=O)NC1CCCCC1 (configuration not stated),-14.0%,10µM*,0.1%,-2.4%
CCC1OC(=O)C[C@@H](O)[C@H](C)[C@@H](OC2OC(C)CC(N(C)C)C2O)[C@@H](CC=O)C[C@@H](C)C(=O)/C=C/[C@]2(C)OC2C1C (some centres not stated),/,/,-3.3%,/
Cc1oc(-c2ccc(Cl)cc2)nc1CN1CCC(C(=O)NCCCN2CCOCC2)CC1,15.7%[57.5 µM],?,4.6%,-21.0%
C[C@@](Cc1ccccc1)(NC(=O)CN)c1ccccc1,/,/,1.3%,/
Cc1ccc(-n2ncc(C(=O)NCCCN3CCN(c4cccc(Cl)c4)CC3)c2-n2cccc2)cc1,-34.7%,?,/,-3.6%
COC(=O)c1ccc(NC(=S)NC2CC3CCC2C3)cc1 (configuration not stated),-24.1%,10µM*,-3.9%,?
Cc1ccc(NC(=O)c2cc3ccccc3o2)cc1Cl,-32.4%,12.6µM*,7.0%,-0.3%
CC(Oc1ccc(Br)cc1)C(=O)Nc1ccc(S(=O)(=O)N(C)C2CCN(C)CC2)cc1 (configuration not stated),i,2.82µM*,-3.6%,-12.1%
CC1CCCN(CCOc2ccc3ccccc3c2Br)C1 (configuration not stated),i,10µM*,19.6%,?
COc1ccc(/C=C2/SC(=S)N(CCCC(=O)Nc3ccc(O)cc3)C2=O)cc1,-29.0%,5.62µM*,5.3%,?
O=C(NC1CC(=O)N(c2cccc(F)c2)C1)c1ccc(Br)o1 (configuration not stated),i,8.5%,/,6.3%
O=C(NCC(c1ccco1)N1CCCCC1)c1ccc(S(=O)(=O)Nc2ccccc2Cl)cc1 (configuration not stated),-16.1%,?,5.8%,1.4%
Cc1ccc(NS(=O)(=O)c2cc(NC(=O)C(C)Oc3ccccc3)ccc2C)c(C)c1 (configuration not stated),-62.6%,10µM*,-2.3%,9.5%
O=C(/C=C/c1ccccc1)CC(O)(c1ccccc1)C(F)(F)C(F)F (configuration not stated),-27.6%,?,-22.2%,6.0%
CCc1cccc(NC(=O)C2CCCN(c3ncnc4c3nc3n4CCCCC3)C2)c1 (configuration not stated),-20.9%,6.31µM*,7.5%,-10.4%
COc1ccccc1C(=O)N(CCN(C)C)c1nc2cc(C)cc(C)c2s1,14.2%,11.2µM*,8.4%,-17.0%
CCN(CC)c1ccc(S(=O)(=O)N2CCOCC2)cc1NC(=O)COC(=O)/C=C/c1ccco1,-26.4%,3.0%,8.9%,0.0%
Cc1cc(/C=C2\SC(=S)N(C)C2=O)c(C)n1-c1cccc(O)c1,-29.2%,2.82µM*,-3.3%,3.1%
Cc1cc(SCC(=O)OC/C(O)=C(\C#N)c2nc3ccccc3[nH]2)c(C)cc1Br,-8.0%,?,-0.8%,?
CCOc1cc(C(=O)N(Cc2nc(-c3ccc(C)cc3)no2)C(C)C)cc(OCC)c1OCC,-2.9%,-4.1%,0.6%,-2.1%
CCOC(=O)C1(Cc2cccc(OC)c2)CCN(Cc2cccc(O)c2)CC1,-8.4%,11.2µM*,5.5%,-2.1%
